Screens deposited in PubChem BioAssay by SRMLSC.
Fluor 339 460 = intrinsic fluorescence of library compounds, ex339/em460 – biochemical, MLSMR library, data from DPM-DC assay, artefact control, profiling panel; AID 709; fluorescence fold increase at 10 µM; compound autofluorescence, ex339/em460 nm, NADH buffer; hits give high values; 1 = no-compound wells, NADH background; 65,000 tested, 5.5% active;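 active = at 10 µM, mean starting fluorescence two-fold or more over control wells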;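 also: signal is the first read of a kinetic run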
Spn DPM-DC inh = blocks S. pneumoniae diphosphomevalonate decarboxylase | purified DPM-DC, PK/LDH coupled NADH fluorescence | 65,000 tested, 0.49% active | calls only at 10 µM;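 active = the 320 compounds with the highest percent inhibition in the single-dose primary screen, excluding strongly autofluorescent ones, cut at about 32% in these data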;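 also: kinetic rate of NADH fluorescence loss reporting ADP formed by the decarboxylase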
Spn MK inh = blocks S. pneumoniae mevalonate kinase; purified MK, PK/LDH-coupled NADH absorbance 340 nm; inhibition, % at 10 µM; 65,000 tested, 0.48% active;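 active = ranked among the strongest by inhibition in the single 10 µM screen, a fixed top-ranked set picked for dose follow-up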
A340 absorber = compounds absorbing at 340 nm. compound absorbance at 340 nm, fold over control. fold change at 10 µM. 65,000 tested, under 10 active. AID 708;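 active = at 10 µM dose, initial 340 nm absorbance at least 2 fold that of control wells; inactive = change under 2 fold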;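 also: initial absorbance extrapolated from kinetic A340 decline of NADH oxidation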
NADH coupling = blocks coupling enzymes of NAD/NADH assays | coupled PK/LDH NADH assays, four targets | AID 774 | 65,000 tested, 0.02% active | IC50, µM (series often up to 10 µM);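 active = single-dose screening hits from any of four coupled enzyme assays that gave an IC50 when retested across doses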;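 also: the DPM-DC format reads NADH fluorescence rather than 340 nm absorbance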
PMK inhibit = blocks S. pneumoniae phosphomevalonate kinase; 65,000 tested, 0.49% active; inhibition, % at 10 µM; purified PMK, PK/LDH-coupled NADH absorbance 340 nm;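 active = top-ranked compounds by inhibition in the single 10 µM screen, taking a fixed number of the strongest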
Of the large screens only hits and unclear results are named; the others gave an inactive call. A selection: hits, their analogues and other compounds. The true share with any hit is near 6.3%.

CCOC(=O)CCc1c(C)c2ccc(O)cc2oc1=O	Fluor 339 460 3.69 (not shown: Spn DPM-DC inh)
O=C(NCc1cccnc1)c1cnn2ccccc12	none
C=CCn1cnc2c(c1=O)c1nc3ccccc3nc1n2-c1ccc(Cl)cc1	none
COc1ccccc1-c1nnc(NC(=O)c2ccc(S(=O)(=O)N(C)Cc3ccccc3)cc2)o1	Fluor 339 460 3 (not shown: Spn DPM-DC inh)
CCOC(=O)c1c(C#N)c(SCC(=O)Nc2ccc(OC)cc2)nc2c1CN(CC)CC2	none
O=c1c2nnn(Cc3ccccc3)c2ncn1C/C=C/c1ccccc1	none
CC(C)OCCCn1c(=N)c(C(N)=S)cc2c(=O)n3ccccc3nc21	none
COc1ccc(C(=O)Nn2cc3c(c2-c2ccccc2)c(=O)n(C)c(=O)n3C)cc1	none
Cc1ccc2c(c1)nnn2C1CCN(C(=O)C2CCCCC2)CC1	none
Cc1cccn2c(=O)c3cc(C(=O)NCc4ccco4)c(=N)n(C(C)C)c3nc12	Fluor 339 460 2.3 (not shown: Spn DPM-DC inh)
Cc1cccc(N=C(N2CCOCC2)P(=O)(N2CCOCC2)N2CCOCC2)c1	none
Cc1noc(/C=C/c2ccco2)c1S(=O)(=O)N1CCC(C(=O)N2c3ccccc3CC2C)CC1 (stereo not given)	none
CCOC(=O)c1cc2c(=O)n3ccccc3nc2n(C(C)C)c1=NC(=O)c1ccncc1	Spn DPM-DC inh active
COC(=O)CSc1nnc(CNC(=O)Cc2ccccc2)n1-c1ccccc1OC	none
Cn1c(=O)[nH]c(=O)c2c1nc(NC1CCCCC1)n2CCO	none
O=C(O)CCCC(=O)N1CCN(C(c2ccccc2)c2ccccc2)CC1	none
Cc1cc(C(=O)CSc2nnnn2-c2ccc(Cl)cc2)c(C)n1CC1CCCO1 (stereo not given)	Spn DPM-DC inh active
Cn1c(=O)c2c(nc(NCCO)n2CCc2ccccc2)n(C)c1=O	none
COc1ccc(Cn2c(C)nc3oc4cc(OC)ccc4c(=O)c3c2=O)cc1	none
Oc1cnc2ccccc2c1CN1CCOCC1	none
CCOC(=O)C1CCN(C(=O)c2cn(CCOC)c(=O)c3c2c2ccccc2n3C)CC1	Fluor 339 460 4.9 (not shown: Spn DPM-DC inh)
OCCN(CCO)c1ncnc2c1sc1nc(N3CCOCC3)c3c(c12)CCCC3	none
O=C1CC(c2cccs2)Cc2nc(NCC3CCCO3)ncc21 (stereo not given)	none
CN(C)c1nc(-c2ccccc2)c2cnn(Cc3ccccc3)c2n1	Fluor 339 460 2.1 (not shown: Spn DPM-DC inh)
CCN1C(=O)c2ccc(-c3nc4ccccc4c(=O)o3)cc2C1=O	Fluor 339 460 2.2 (not shown: Spn DPM-DC inh)
COc1ccc2c(c1)c1ncnc(N3CCN(Cc4ccc5c(c4)OCO5)CC3)c1n2C	Fluor 339 460 3.2
Brc1ccc(-c2nc3ccccc3s2)s1	Fluor 339 460 2.23
CC(=O)Nn1cc2c(c1-c1ccccc1)c(=O)n(C)c(=O)n2C	none
CCC1Oc2ccccc2N(CC(=O)NCCCN2CCN(Cc3ccccc3)CC2)C1=O (stereo not given)	none
Cc1cc(Nc2ccccc2)nc(-c2ccccc2O)n1	Fluor 339 460 2.2
Cc1cccc(C)c1OCC(=O)Nn1c(C)nc2ccccc2c1=O	none
COc1cc(NS(C)(=O)=O)c(OC)cc1NC(=O)c1cccc(F)c1	none
COc1ccc2cc3cc(C(=O)NCc4ccccn4)oc3nc2c1	Fluor 339 460 5.07 (not shown: Spn DPM-DC inh)
Brc1ccccc1-c1nnc(-c2cccnc2)o1	none
CC(CC(=O)O)NCC1COc2ccccc2O1 (stereo not given)	PMK inhibit 26
O=C(Nc1cn(-c2ccccc2)nc1-c1cccs1)c1ccco1	none
CN(Cc1ccccc1)S(=O)(=O)c1ccc(C(=O)Nc2nnc(C3CC3)o2)cc1	none
Cc1ccc2cc3c(NC(=O)c4ccco4)nn(C)c3nc2c1	Fluor 339 460 2.9, Spn DPM-DC inh active
O=C(NC1CCCCCCC1)c1ccccc1O	Fluor 339 460 2.97
COC(=O)c1ccc(Cn2nnc3c(sc4nc(N5CCOCC5)c5c(c43)CCCC5)c2=O)o1	none
CC(C)CC(=O)Nc1ccc2oc(-c3cccnc3)nc2c1	Fluor 339 460 2.22 (not shown: Spn DPM-DC inh)
N/C(CCN1CCCCC1)=N/O	none
CCOC(=O)N1CCC(N2C(=O)c3ccc(C(=O)NC4CCCCCC4)cc3C2=O)CC1	none
COC(=O)c1c(NC(=O)c2ccc(C)o2)sc2c1CCCCC2	Fluor 339 460 3.7 (not shown: Spn DPM-DC inh)
O=C(C1CCN(c2ccc(N3CCOCC3)nn2)CC1)N1CCc2ccccc2C1	Fluor 339 460 4.7 (not shown: Spn DPM-DC inh)
COc1cccc2[nH]c3c(N4CCCCC4)ncnc3c12	Fluor 339 460 3.7 (not shown: Spn DPM-DC inh)
Cc1oc2cc(O)ccc2c(=O)c1N1C(=O)c2ccccc2C1=O	Spn DPM-DC inh active
COC(=O)c1ccc2c(c1)N(Cc1nc(-c3cccc(Cl)c3)oc1C)C(=O)C1CCCN21 (stereo not given)	Fluor 339 460 2.04
N#Cc1nc(-c2cccs2)oc1N1CCN(Cc2ccccc2)CC1	Fluor 339 460 3.8 (not shown: Spn DPM-DC inh)
CC1(C)Cc2nc(N3CCOCC3)c(C#N)cc2CO1	Fluor 339 460 3.7 (not shown: Spn DPM-DC inh)
c1csc(-c2nnc(-c3ccc(N4CCOCC4)cc3)o2)c1	Fluor 339 460 3.71 (not shown: Spn DPM-DC inh)
Cc1ccc(OCn2c(=O)sc3ccccc32)cc1	none
COc1ccc2cc(CN(CC3COCCO3)S(=O)(=O)c3ccc(Cl)cc3)c(=O)[nH]c2c1 (stereo not given)	none
COC(=O)c1c(S(N)(=O)=O)c2ccccc2n1C	Fluor 339 460 2.1 (not shown: Spn DPM-DC inh)
CN1CCc2c(sc3nc(SCC(=O)N4CCOCC4)nc(N)c23)C1	Fluor 339 460 2.22 (not shown: Spn DPM-DC inh)
NC(=O)C1(N2CCCCC2)CCN(Cc2ccccc2Cl)CC1	none
O=C(O)CCn1nnc(-c2cccs2)n1	Spn DPM-DC inh active
Cc1cc(C)c(C#N)c(N2CCCC2)n1	Fluor 339 460 3.6 (not shown: Spn DPM-DC inh)
COC(=O)CNC(=O)COC(=O)c1cc(Cl)cc(Cl)c1N	Fluor 339 460 3.4 (not shown: Spn DPM-DC inh)
O=C1CC(c2ccc(F)cc2)Cc2nc(N3CCN(c4ccccc4)CC3)ncc21 (stereo not given)	none
COc1ccc(-c2cc(C(F)(F)F)nc(SCCC(=O)N3CCN4CCCC4C3)n2)cc1 (stereo not given)	Fluor 339 460 2.33, Spn DPM-DC inh active
Cc1ccc2nc3ccc(N4CCN(C)CC4)nn3c(=O)c2c1	Fluor 339 460 2.3
